From PubChem BioAssay (NCI)
About 83,000 compounds went through this panel and 20% of them were active in at least one assay; those are over-represented in the sample as a whole.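 Testing used 96-well plates and a 48-hour single-concentration exposure. Example: -40 means 40% of the starting cells died.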 A number with no mark means an inactive call. Calls of active or inactive are those of the source. Rule for the calls: active = growth percent below 10; inactive = the rest.

What follows are compounds tested on ACHN renal (assay: NCI-60 one-dose screen, 48 h (100 = growth as untreated, 0 = no growth, -100 = all killed)). Settings: 10 µM unless noted.
In the case of COc1ccc(-c2nc(N=Nc3c(O)[nH]c4ccccc34)nc(N3CCOCC3)c2C#N)cc1, the growth is reported as 25%.
COc1cc2nc(-c3ccc(C(F)(F)F)cc3)cc(OCCN3CCCC3)c2cc1OC was tested, and the growth was 84.1%.
For NC(=S)N/N=C(/c1ccccc1)c1ccccc1N, the growth was 90.6%.
With C=C(C)[C@@H]1CC[C@]2(C=O)CC[C@]3(C)[C@H](CC[C@@H]4[C@@]5(C)CCCNC(C)(C)[C@@H]5CC[C@]43C)[C@@H]12 the growth was 88.1%.
CCCNC(=O)Oc1ccc(/C(=C(\C)c2ccccc2)c2ccc(OCCN3CCCCC3)cc2)cc1 was tested, and the growth was 91%.
Compound CCOC(=O)Oc1c(OC)cc(C(=O)O[C@@H]2C[C@@H]3CN4CCc5c([nH]c6cc(OC)ccc56)[C@H]4C[C@@H]3[C@H](C(=O)OC)[C@H]2OC)cc1OC has a growth of 66.5%.
COc1ccc(OC)c(/C=C/[C@H]2O[C@@H](C)[C@H](O)[C@@H]2O)c1 was tested, and the growth was 106%.
CCC(=O)c1ccc(O)c(OC)c1 showed a growth of 103%.
Compound Clc1cc(Cl)cc(N2N=C(c3cccc(Nc4ccncc4)c3)CC2c2ccccc2)c1 (stereo not drawn) has a growth of 14.9%.
Fc1cc(C2=NNC(c3ccc[nH]3)C2)ccc1-n1ccc(C(F)(F)F)n1 (stereo not drawn) was tested, and the growth was 91%.
For Clc1nc(Nc2ccccc2)nc(Nc2ccccc2)n1, the growth was 98.9%.
Cn1c(=O)c2[nH]c(CCCc3nc4c([nH]3)c(=O)n(C)c(=O)n4C)nc2n(C)c1=O was tested, and the growth was 103%.
For C=C1C(=O)O[C@H]2[C@H]1CC/C(COC(=O)NCCc1c[nH]c3ccc(Cl)cc13)=C\CC[C@@]1(C)O[C@@H]21, the growth was -100% (active).
Work on Cc1[nH]c(C(=O)Nc2ccccc2OCc2cccc(C(=O)NCCN)c2)c(Cl)c1Cl yielded a growth of 101%.
COc1cc2oc(-c3cccc(C(=O)Nc4ccc(Cl)cc4)c3)cc(=O)c2c(OC)c1OC gave a growth of 33.2%.
For O=C(Nc1nc2ccc(S(=O)(=O)Nc3ccc(C4(C(F)(F)F)CC4)cc3)cc2[nH]1)c1cnccn1, the growth was 43.5%.
In the case of CCCCCCCCCCN=C(N)N=C(N)N, the growth is reported as 40.1%.
Work on CC(C)NC(=O)N1C(=O)CCC1NNC(=O)c1ccc([N+](=O)[O-])cc1 (stereo not drawn) yielded a growth of 106%.
Compound N#Cc1cc(-c2nc3ccccc3s2)c(=O)n(NS(=O)(=O)c2ccc(Cl)cc2)c1N has a growth of 95.5%.
Work on O=C1c2ccccc2-c2c1c1c(NCCCO)nc3ccccc3c1n2Cc1ccccc1 yielded a growth of 50.1%.
Compound COC(=O)N[C@H]1CCc2cc(OC)c(OC)c(OC)c2-c2ccc(SC)c(=O)cc21 has a growth of 24.9%.
In the case of COc1nccnn1, the growth is reported as 100%.
In the case of Cc1ccc(C(=O)Nc2ccccc2C(=O)N/N=C(\c2ccccc2)c2ccccn2)cc1, the growth is reported as 15.1%.
In the case of CCCCN(CCCC)CCc1c(C)cc(C)c(CCN(CCCC)CCCC)c1O, the growth is reported as 29.3%.
In the case of Nc1cc(N)c2cccnc2c1O, the growth is reported as 54.3%.
CN1CCCC1=Nc1ccccc1 was tested, and the growth was 115%.
For COc1ccc(CNC(=O)COc2ccc(/C=N/Nc3nc4ccccc4s3)cc2)cc1, the growth was 8.13% (active).
Work on O=C1OC(=O)C2C1CC=CC2c1ccccc1 (stereo not drawn) yielded a growth of 104%.
COc1ccc(CC(C)=C(c2ccc(OCCN(C)C)cc2)c2ccc(OCCN(C)C)cc2)cc1 gave a growth of 98%.
O=C(N=Nc1c(O)[nH]c2ccc(F)cc12)c1cc2ccccc2[nH]1 was tested, and the growth was 100%.
O=S(=O)(NCCNc1nccc(-c2c(-c3cccc(F)c3)nc3occn23)n1)c1cccc2ccccc12 gave a growth of 40.5%.
O=S(=O)(c1ccc(N/N=C\c2ccccc2)cc1)c1ccc(N/N=C/c2ccccc2)cc1 showed a growth of 57.4%.
Work on CCOc1ccc(/C=N/Nc2cc(C)nc3ccc(Cl)cc23)cc1 yielded a growth of 51.2%.
CC(C)Cc1ccc(C(C)C(=O)NCc2c[nH]c3ccc(Cl)cc23)cc1 (stereo not drawn) gave a growth of 86.6%.
Compound COc1ccccc1OCC(=O)N1CCCCCC1 has a growth of 105%.
With Nc1nc(SN=Nc2ccc(S(N)(=O)=O)cc2)c2[nH]cnc2n1 the growth was 15.9%.
COc1ccc(C2CC(n3nnnc3-c3ccccc3)=NN2)cc1 (stereo not drawn) showed a growth of 42.1%.
CC(c1ccccc1)n1ccnc1CO (stereo not drawn) was tested, and the growth was 103%.
